Values joined by “and” are separate entries in the source; they are usually repeats but may differ in a detail not shown here. Identical values can stand only once. Inconclusive results are not listed. Active and inactive are the calls of the source. Unless noted, the call rests on the fitted dose curve; in most records, active means well fitted curve in the direction sought with a large enough effect; inconclusive means small, poorly fitted or top-dose-only effect, or another doubt; inactive means no such curve, though single readings can be large; an effect the other way counts as inactive or inconclusive.
What was measured:
[1] = qHTS Assay for Identifying Gametocytocidal Compounds (AID 743244);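 further: on the % scale 0 is the no-effect control and ±100 the full control effect; actives lower the fluorescent signal which means gametocytes are killed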; settings: P. falciparum 3D7 stage III-V gametocytes, alamarBlue, 72 h; max response: stronger effect = lower value
Outline: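 A resazurin-based viability read-out was applied to mature P. falciparum gametocytes: 72 h compound treatment, then 24 h dye incubation, with falling fluorescence signalling gametocytocidal effect.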

[2] = qHTS assay for small molecule antagonists of the retinoid-related orphan receptor gamma (ROR-gamma) signaling pathway - cell viability counter screen (AID 720652; active means well fitted curve in the direction sought with a large enough effect in the repeat runs; an effect the other way counts as inactive or inconclusive;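 further: CHO reporter cells with doxycycline-induced ROR-gamma expression; compound exposure lasted 16 hr before ATP read; on the % scale 0 is the no-effect control and ±100 the full control effect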)
Outline: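 Cytotoxicity is quantified via intracellular ATP (CellTiter-Glo luminescence) in doxycycline-induced CHO ROR response element-luciferase reporter cells treated with compound for 16 hr at 37 C, 5% CO2.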

[3] = qHTS assay for small molecule agonists of the antioxidant response element (ARE) signaling pathway measured by Nrf2-dependant transcriptional activity - cell viability counter screen (AID 720653; active means well fitted curve in the direction sought with a large enough effect in the repeat runs; an effect the other way counts as inactive or inconclusive; further: on the % scale 0 is the no-effect control and ±100 the full control effect); settings: ARE-bla HepG2 viability, CellTiter-Glo ATP luminescence, 16 h; max response: stronger effect = lower value
Outline: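 Cytotoxicity counter screen: intracellular ATP quantified by CellTiter-Glo luminescence in the same ARE-bla HepG2 plates, after 16 h compound exposure and a 2 h beta-lactamase substrate step.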

[4] = qHTS assay for cell viability of HEK293 cells (AID 743288); settings: ATP luminescence (CellTiter-Glo), 18 h; max response: stronger effect = lower value; further: on the % scale 0 is the no-effect control and ±100 the full control effect; nearly all actives have a fitted effect of over 50% in size
Outline: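 Environmental chemicals tested in qHTS format against parental HEK293 cells; 18 h treatment, 37 C; read-out ATP luminescence (CellTiter-Glo), 30 min RT development.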

[5] = qHTS assay for cell viability of the p53RE-bla HCT-116 cell line (AID 743292); further: on the % scale 0 is the no-effect control and ±100 the full control effect; nearly all actives have a fitted effect of over 55% in size
Outline: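 CellSensor p53RE-bla HCT-116 cells, 4,000/well, preincubated 5 h at 37 C, then exposed to compounds in DMSO for 16 h at 37 C. Viability read as CellTiter-Glo luminescence (intracellular ATP) after 30 min at room temperature.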

[6] = qHTS assay for small molecule agonists of the antioxidant response element (ARE) signaling pathway measured by Nrf2-dependant transcriptional activity (AID 720636; active means well fitted curve in the direction sought with a large enough effect in the repeat runs; an effect the other way counts as inactive or inconclusive; further: potency means the concentration at half of the fitted maximal effect)
Outline: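 ARE-luc HepG2 cells carrying an Nrf2-responsive luciferase reporter were plated in medium with 1% dialyzed FBS, left 6 hr at 37 C to attach, then exposed to compound for 16 hr. Luciferase luminescence was read after ONE-Glo addition.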

[7] = qHTS profiling for inhibitors of Plasmodium falciparum (3D7) proliferation (AID 743322);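 further: infected erythrocytes exposed to compound for 72 h before lysis; 100% = DMSO vehicle wells and 0% = 0.29 µM artemisinin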; settings: P. falciparum 3D7 proliferation; at 28.7 µM (top of the series) unless noted
Outline: (§1)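 Erythrocytes infected with P. falciparum (0.3% parasitemia, 2.5% hematocrit) incubated with compounds 72 h at 37 C, 5% CO2. Lysis with saponin/Triton buffer containing SYBR Green I, overnight at room temperature in the dark; DNA fluorescence (485/535 nm) normalised to 0.29 uM artemisinin and DMSO.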

[8] = qHTS profiling for inhibitors of Plasmodium falciparum (DD2) proliferation (AID 743323; call rule not given here); settings: lower = more inhibition; at 28.7 µM (top of the series) unless noted
Outline: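 Parasite proliferation measured via DNA-dye fluorescence, as uninfected erythrocytes lack DNA. Cultures at 0.3% parasitemia and 2.5% hematocrit incubated 72 h with compound; signal scaled between vehicle and 0.29 uM artemisinin wells.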

[9] = qHTS profiling for inhibitors of Plasmodium falciparum (HB3) proliferation (AID 743324); settings: Plasmodium falciparum HB3 blood-stage proliferation; at 28.7 µM (top of the series) unless noted;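 further: 100% = DMSO vehicle wells and 0% = artemisinin-treated control wells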
Outline: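 P. falciparum HB3 grown in erythrocytes (0.3% parasitemia, 2.5% hematocrit final) with compound for 72 h at 37 C, 5% CO2. Parasite DNA detected by SYBR Green after saponin/triton lysis overnight; normalized to 0.29 uM artemisinin and DMSO.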

[10] = qHTS profiling of the MIPE4 collection as inhibitors of Plasmodium falciparum (3D7) proliferation (AID 743344; call rule not given here;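 further: scaled between DMSO vehicle wells and 0.29 µM artemisinin as full inhibition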); settings: P. falciparum 3D7 in erythrocytes, SYBR Green DNA fluorescence, 72 h; at 28.5 µM (top of the series)
Outline: as §1

[11] = qHTS profiling of the MIPE4 collection as inhibitors of Plasmodium falciparum (DD2) proliferation (AID 743345; call rule not given here); settings: P. falciparum Dd2 in erythrocytes, SYBR Green DNA, 72 h; at 28.5 µM (top of the series)
Outline: as §1

[12] = qHTS profiling of the MIPE4 collection as inhibitors of Plasmodium falciparum (DD2) proliferation (Rep 2) (AID 743346; call rule not given here); settings: P. falciparum Dd2 in erythrocytes, SYBR Green DNA, 72 h; at 28.5 µM (top of the series)
Outline: as §1

[13] = qHTS profiling of the MIPE4 collection as inhibitors of Plasmodium falciparum (HB3) proliferation (AID 743347; call rule not given here;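 further: plate controls were DMSO vehicle wells for no effect and artemisinin wells for full effect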); settings: P. falciparum HB3 in erythrocytes, SYBR Green DNA, 72 h; at 28.5 µM (top of the series)
Outline: as §1

Question: For CC[C@H]1OC(=O)[C@H](C)C(=O)[C@H](C)[C@@H](O[C@@H]2O[C@H](C)C[C@H](N(C)C)[C@H]2O)[C@](C)(OC)C[C@@H](C)C(=O)[C@H](C)[C@H]2N(CCCCn3cnc(-c4cccnc4)c3)C(=O)O[C@]12C, which max response [1] is on record?
Answer: The max response was -5.82% (inactive) and 15.9% (inactive).

Question: With Nc1ccc([N+](=O)[O-])cc1O as the compound, how does the Potency [2] read?
Answer: Its Potency is “inactive”.

Question: What about the max response [3] of the same compound?
Answer: Its max response is -6.11% (inactive) and -12.4% (inactive).

Question: What about the max response [1] of the same compound?
Answer: Its max response is -2.68% (inactive).

Question: What about the max response [4] of the same compound?
Answer: Its max response is 3.96% (inactive) and 2.89% (inactive).

Question: What about the Potency [5] of the same compound?
Answer: The Potency was “inactive”.

Question: With O=C(O)/C=C\C(=O)O as the compound, how does the Potency [6] read?
Answer: Its Potency is “inactive”.

Question: What about the Potency [2] of the same compound?
Answer: Its Potency is “inactive”.

Question: What about the max response [3] of the same compound?
Answer: The max response was -4.39% (inactive).

Question: And the max response [4]?
Answer: Its max response is 5.88% (inactive).

Question: And the Potency [5]?
Answer: Its Potency is “inactive”.

Question: Which Potency [2] does the source give for Nc1ccc(O)c([N+](=O)[O-])c1 here?
Answer: The Potency was “inactive”.

Question: And the max response [3]?
Answer: The max response was -1.19% (inactive) and -1.35% (inactive).

Question: And the max response [4]?
Answer: The max response was -18.2% (inactive) and -13.9% (inactive).

Question: What about the Potency [5] of the same compound?
Answer: The Potency was “inactive”.

Question: Which results are given for O=C(O)[C@H](O)[C@@H](O)[C@H](O)[C@H](O)CO?
Answer: Potency [6]: inactive; max response [3]: 21% (inactive); max response [1]: -9.36% (inactive) and 0.225% (inactive); max response [4]: -14.1% (inactive); Potency [5]: inactive

Question: Which max response [1] does the source give for Cc1nc2ccccc2n1Cc1ccc(Cl)cc1 here?
Answer: Its max response is 3.69% (inactive).

Question: What does the source list for Nc1nc2ccc([N+](=O)[O-])cc2s1?
Answer: Potency [6]: inactive; Potency [2]: inactive; max response [3]: -4.37% (inactive); max response [4]: 6.78% (inactive); Potency [5]: inactive

Question: Which results are given for CCCCCCCCCCCCCCCC(=O)OC(C)C?
Answer: Potency [6]: inactive; max response [3]: -10.7% (inactive); max response [4]: -7.13% (inactive); Potency [5]: inactive

Question: Which max response [1] does the source give for C[N+]1(C)[C@@H]2CC(OC(=O)[C@H](CO)c3ccccc3)C[C@H]1[C@@H]1O[C@@H]12 (stereo not given in full) here?
Answer: The max response was -10.6% (inactive).

Question: Which results are given for C=CCCCCCCCCC(=O)O?
Answer: Potency [6]: inactive; max response [3]: 1.06% (inactive); max response [1]: 8% (inactive); max response [4]: -1.32% (inactive); Potency [5]: inactive

Question: Which max response [1] does the source give for Cc1ccc(O)c(-n2nc3ccccc3n2)c1 here?
Answer: The max response was -7.72% (inactive).

Question: Which results are given for CN(C)c1ccc(N=NS(=O)(=O)O)cc1?
Answer: Potency [6]: 54.5 µM (active); Potency [2]: inactive; max response [3]: -12.4% (inactive) and -28.6% (inactive); max response [4]: -6.45% (inactive) and -13.1% (inactive); Potency [5]: inactive

Question: Which max response [1] does the source give for C/C(=N\O)c1ccc(OCC(=O)N2CCCCC2)cc1 here?
Answer: Its max response is 0.0539% (inactive).

Question: For CC(C(=O)O)c1ccc2c(c1)[nH]c1ccc(Cl)cc12 (stereo not given), which max response [1] is on record?
Answer: Its max response is 3.15% (inactive).

Question: For CO/N=C(\C(=O)N[C@@H]1C(=O)N2C(C(=O)O)=C(COC(C)=O)CS[C@H]12)c1csc(N)n1 (stereo in doubt), which max response [1] is on record?
Answer: Its max response is 12.7% (inactive).

Question: For CN(C)[C@@H]1C(=O)C(C(=O)NCN2CCCC2)=C(O)[C@@]2(O)C(=O)C3=C(O)c4c(O)cccc4[C@@](C)(O)C3C[C@@H]12 (stereo not given in full), which max response [1] is on record?
Answer: The max response was 6.22% (inactive) and 1.93% (inactive).

Question: With C=CCc1cccc(/C=N/NC(=O)CN2CCN(Cc3ccccc3)CC2)c1O as the compound, how does the remaining parasite growth % (stronger effect = lower value) [7] read?
Answer: The remaining parasite growth % (stronger effect = lower value) was 16.2%.

Question: And the activity, percent of control [8]?
Answer: The activity, percent of control was 11.8%.

Question: What about the remaining proliferation (% of control), lower = more inhibition [9] of the same compound?
Answer: Its remaining proliferation (% of control), lower = more inhibition is 9.08%.

Question: With COc1cc(NC(C)CCCN)c2ncccc2c1 (stereo not given) as the compound, how does the remaining parasite growth % (stronger effect = lower value) [7] read?
Answer: The remaining parasite growth % (stronger effect = lower value) was 4.3% [at 9.63 µM].

Question: And the activity, percent of control [8]?
Answer: Its activity, percent of control is 2.77% [at 9.63 µM].

Question: And the remaining proliferation (% of control), lower = more inhibition [9]?
Answer: Its remaining proliferation (% of control), lower = more inhibition is 6.48% [at 9.63 µM].

Question: And the parasite growth, % of DMSO control [10]?
Answer: The parasite growth, % of DMSO control was 7.16%.

Question: And the parasite growth remaining, % of DMSO control (lower = more inhibition) [11]?
Answer: Its parasite growth remaining, % of DMSO control (lower = more inhibition) is 8.84%.

Question: And the parasite growth, % of control (lower = inhibition) [12]?
Answer: Its parasite growth, % of control (lower = inhibition) is 15.5%.

Question: And the growth, % of control [13]?
Answer: Its growth, % of control is 8.75%.

Question: Which parasite growth, % of DMSO control [10] does the source give for COC(=O)C1=C(C)NC(C)=C(C(=O)OCC(C)C)C1c1ccccc1[N+](=O)[O-] (stereo not given) here?
Answer: The parasite growth, % of DMSO control was 5.69%.

Question: What about the parasite growth remaining, % of DMSO control (lower = more inhibition) [11] of the same compound?
Answer: Its parasite growth remaining, % of DMSO control (lower = more inhibition) is 15%.

Question: And the parasite growth, % of control (lower = inhibition) [12]?
Answer: Its parasite growth, % of control (lower = inhibition) is 8.98%.

Question: What about the growth, % of control [13] of the same compound?
Answer: Its growth, % of control is 9.44%.
